Assay [1] addresses Ephrin type-A receptor 4 (Homo sapiens) (UniProt P54764). The note with it: at 1 µM.
The target in assay [2] is Ephrin type-A receptor 5 (Homo sapiens) (UniProt P54756). The note with it: at 1 µM.
Assay [3] has the same target. The note with it: at 10 µM.
The target of assay [4] is Ephrin type-A receptor 7 (Homo sapiens) (UniProt Q15375). To be noted: at 1 µM.
Assay [5] has the same target. The note with it: at 10 µM.
For assay [6], the target named is T1, Ephrin type-A receptor 8 (Homo sapiens) (UniProt P29322).
T1 sequence (whole entry): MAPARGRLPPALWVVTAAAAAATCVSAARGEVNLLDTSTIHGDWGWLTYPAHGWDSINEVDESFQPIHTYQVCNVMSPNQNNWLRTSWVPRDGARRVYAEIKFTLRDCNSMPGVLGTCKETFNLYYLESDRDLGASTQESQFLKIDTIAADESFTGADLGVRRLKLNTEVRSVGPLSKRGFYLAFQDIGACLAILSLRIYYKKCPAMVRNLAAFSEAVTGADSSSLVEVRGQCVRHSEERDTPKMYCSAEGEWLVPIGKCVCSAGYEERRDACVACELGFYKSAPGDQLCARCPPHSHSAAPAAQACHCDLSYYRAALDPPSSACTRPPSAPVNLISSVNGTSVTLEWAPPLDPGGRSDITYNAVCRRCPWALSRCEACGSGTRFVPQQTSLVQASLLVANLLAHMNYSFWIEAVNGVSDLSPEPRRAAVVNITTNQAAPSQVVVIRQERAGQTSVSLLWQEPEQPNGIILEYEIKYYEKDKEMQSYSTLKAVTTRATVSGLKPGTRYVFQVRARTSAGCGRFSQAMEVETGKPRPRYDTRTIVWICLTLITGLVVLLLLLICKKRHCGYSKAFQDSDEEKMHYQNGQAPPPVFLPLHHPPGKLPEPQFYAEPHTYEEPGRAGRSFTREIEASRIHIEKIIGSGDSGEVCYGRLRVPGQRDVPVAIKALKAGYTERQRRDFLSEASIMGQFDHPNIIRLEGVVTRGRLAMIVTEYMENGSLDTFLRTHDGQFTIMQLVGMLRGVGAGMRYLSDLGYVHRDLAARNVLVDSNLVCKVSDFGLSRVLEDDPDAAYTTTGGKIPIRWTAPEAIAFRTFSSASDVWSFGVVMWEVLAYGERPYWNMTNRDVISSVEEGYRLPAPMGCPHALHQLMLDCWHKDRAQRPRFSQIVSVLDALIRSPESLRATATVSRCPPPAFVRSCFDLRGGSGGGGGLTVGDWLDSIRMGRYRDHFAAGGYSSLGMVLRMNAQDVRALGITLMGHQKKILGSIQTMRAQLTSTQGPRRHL
The note with it: at 1 µM.

Assay [7] deals with T2, Ephrin type-B receptor 1 (Homo sapiens) (UniProt P54762).
T2 sequence (whole entry): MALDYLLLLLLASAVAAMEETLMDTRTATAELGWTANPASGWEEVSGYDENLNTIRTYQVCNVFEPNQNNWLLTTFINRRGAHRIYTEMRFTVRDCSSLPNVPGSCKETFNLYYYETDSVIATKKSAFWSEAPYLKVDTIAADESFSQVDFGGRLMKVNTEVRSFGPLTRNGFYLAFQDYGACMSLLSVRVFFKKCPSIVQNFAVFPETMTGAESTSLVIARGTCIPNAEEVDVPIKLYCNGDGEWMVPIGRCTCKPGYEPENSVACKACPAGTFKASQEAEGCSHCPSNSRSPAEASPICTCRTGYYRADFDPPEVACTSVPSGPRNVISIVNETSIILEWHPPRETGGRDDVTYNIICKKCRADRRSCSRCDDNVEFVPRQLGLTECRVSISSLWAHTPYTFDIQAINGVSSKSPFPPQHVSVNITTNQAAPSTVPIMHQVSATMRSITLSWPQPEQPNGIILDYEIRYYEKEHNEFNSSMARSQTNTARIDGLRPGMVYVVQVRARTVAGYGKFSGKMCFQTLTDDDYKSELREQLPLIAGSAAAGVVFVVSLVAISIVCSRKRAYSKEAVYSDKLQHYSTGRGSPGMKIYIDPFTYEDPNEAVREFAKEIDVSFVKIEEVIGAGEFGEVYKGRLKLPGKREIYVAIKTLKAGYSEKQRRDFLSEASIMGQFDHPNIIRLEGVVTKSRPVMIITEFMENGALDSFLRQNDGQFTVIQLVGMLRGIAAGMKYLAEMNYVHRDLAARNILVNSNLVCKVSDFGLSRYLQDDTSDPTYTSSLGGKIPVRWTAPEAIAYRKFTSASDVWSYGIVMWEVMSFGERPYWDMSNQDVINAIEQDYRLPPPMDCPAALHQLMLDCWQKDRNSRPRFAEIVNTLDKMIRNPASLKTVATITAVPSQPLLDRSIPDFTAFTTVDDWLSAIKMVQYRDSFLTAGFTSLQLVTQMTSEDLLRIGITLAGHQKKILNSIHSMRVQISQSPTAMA
The note with it: at 1 µM.

Assay [8] addresses T1, Ephrin type-A receptor 8 (Homo sapiens). The note with it: at 10 µM.
Assay [9] deals with T3, Ephrin type-A receptor 3 (Homo sapiens) (UniProt P29320).
T3 sequence (whole entry): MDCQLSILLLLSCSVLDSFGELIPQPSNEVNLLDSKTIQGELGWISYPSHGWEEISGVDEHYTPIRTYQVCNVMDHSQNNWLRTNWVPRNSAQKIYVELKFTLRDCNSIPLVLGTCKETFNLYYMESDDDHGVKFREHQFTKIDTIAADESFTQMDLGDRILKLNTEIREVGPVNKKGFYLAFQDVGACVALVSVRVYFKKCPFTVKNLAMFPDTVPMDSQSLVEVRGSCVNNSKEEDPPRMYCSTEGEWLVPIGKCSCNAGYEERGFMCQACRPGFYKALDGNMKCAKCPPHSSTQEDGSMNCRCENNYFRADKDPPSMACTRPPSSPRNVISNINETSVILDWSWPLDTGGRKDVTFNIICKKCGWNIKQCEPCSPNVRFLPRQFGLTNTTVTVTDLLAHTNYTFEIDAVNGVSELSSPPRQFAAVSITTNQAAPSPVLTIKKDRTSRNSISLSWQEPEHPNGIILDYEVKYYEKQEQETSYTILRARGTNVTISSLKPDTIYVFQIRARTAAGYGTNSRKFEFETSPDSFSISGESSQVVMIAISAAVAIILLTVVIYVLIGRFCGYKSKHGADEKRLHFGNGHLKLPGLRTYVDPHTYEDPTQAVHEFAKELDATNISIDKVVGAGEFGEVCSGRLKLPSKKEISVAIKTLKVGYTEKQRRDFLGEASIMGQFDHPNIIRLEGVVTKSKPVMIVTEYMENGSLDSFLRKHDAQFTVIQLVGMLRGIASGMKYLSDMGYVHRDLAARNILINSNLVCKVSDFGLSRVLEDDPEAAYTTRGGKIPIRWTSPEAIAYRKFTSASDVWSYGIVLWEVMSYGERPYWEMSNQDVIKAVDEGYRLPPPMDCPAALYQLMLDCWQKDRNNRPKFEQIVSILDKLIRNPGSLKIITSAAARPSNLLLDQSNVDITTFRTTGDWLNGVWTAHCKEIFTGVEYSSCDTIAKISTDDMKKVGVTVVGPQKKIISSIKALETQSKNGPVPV
The note with it: at 10 µM.

Assay [10] concerns the target Ephrin type-A receptor 4 (Homo sapiens) (UniProt P54764). To be noted: at 10 µM.

This passage reports residual activity results from ChEMBL document CHEMBL2218924, “A broad activity screen in support of a chemogenomic map for kinase signalling research and drug discovery” (Biochem J, 2013).

Sequence of Ephrin type-A receptor 7 (Homo sapiens) (Q15375 28-998 limits assumed): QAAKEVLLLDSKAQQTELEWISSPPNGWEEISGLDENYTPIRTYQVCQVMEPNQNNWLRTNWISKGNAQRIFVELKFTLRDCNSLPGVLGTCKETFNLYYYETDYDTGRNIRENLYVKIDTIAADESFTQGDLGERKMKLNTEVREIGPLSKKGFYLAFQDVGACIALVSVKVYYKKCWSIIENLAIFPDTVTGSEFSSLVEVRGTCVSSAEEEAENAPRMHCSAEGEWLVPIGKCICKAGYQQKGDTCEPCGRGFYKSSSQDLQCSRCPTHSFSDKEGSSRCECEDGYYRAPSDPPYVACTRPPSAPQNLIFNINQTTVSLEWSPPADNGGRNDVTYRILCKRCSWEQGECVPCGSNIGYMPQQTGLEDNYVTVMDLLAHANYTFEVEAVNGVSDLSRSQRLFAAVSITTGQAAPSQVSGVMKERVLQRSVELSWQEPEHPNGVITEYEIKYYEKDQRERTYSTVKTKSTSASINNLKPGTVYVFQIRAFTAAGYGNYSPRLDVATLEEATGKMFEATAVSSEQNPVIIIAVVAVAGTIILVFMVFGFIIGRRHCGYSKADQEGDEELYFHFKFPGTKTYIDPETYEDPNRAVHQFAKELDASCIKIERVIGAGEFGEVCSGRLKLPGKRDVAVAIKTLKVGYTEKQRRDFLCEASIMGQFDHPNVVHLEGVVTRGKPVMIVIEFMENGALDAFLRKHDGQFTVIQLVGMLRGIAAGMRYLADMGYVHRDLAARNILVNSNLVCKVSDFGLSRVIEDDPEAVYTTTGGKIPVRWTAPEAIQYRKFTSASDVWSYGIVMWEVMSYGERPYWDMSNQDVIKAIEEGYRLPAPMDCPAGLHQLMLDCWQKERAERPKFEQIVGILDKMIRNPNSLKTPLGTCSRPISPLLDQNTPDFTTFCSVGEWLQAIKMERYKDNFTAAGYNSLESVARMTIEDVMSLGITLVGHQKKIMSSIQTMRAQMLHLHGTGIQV
Sequence of Ephrin type-A receptor 4 (Homo sapiens) (P54764 whole entry): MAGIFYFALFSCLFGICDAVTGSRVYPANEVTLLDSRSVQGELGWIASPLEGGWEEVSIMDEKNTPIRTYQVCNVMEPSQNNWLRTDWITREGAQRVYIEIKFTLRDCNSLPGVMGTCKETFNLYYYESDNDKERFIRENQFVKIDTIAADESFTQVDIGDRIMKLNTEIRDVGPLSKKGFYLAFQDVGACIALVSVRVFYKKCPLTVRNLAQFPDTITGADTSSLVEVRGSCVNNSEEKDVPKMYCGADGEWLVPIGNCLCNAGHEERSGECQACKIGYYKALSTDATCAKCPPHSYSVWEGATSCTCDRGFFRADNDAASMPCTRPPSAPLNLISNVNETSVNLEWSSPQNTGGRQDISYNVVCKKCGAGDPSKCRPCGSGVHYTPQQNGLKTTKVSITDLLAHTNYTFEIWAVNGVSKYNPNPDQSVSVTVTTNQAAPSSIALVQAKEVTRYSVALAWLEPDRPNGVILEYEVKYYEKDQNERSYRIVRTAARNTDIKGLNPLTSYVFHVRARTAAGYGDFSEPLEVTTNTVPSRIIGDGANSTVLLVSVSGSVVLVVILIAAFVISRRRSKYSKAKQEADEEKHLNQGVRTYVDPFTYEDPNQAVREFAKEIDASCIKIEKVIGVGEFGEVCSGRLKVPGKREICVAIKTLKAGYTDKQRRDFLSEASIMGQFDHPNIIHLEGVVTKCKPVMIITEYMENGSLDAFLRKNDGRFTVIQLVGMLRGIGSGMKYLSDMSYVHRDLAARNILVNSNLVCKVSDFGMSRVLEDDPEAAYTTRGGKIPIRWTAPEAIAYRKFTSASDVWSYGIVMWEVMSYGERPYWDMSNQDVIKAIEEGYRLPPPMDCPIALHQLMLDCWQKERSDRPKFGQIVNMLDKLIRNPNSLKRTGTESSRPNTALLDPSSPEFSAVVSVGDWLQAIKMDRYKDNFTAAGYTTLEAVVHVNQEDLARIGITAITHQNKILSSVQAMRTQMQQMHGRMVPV
Sequence of Ephrin type-A receptor 5 (Homo sapiens) (P54756 whole entry): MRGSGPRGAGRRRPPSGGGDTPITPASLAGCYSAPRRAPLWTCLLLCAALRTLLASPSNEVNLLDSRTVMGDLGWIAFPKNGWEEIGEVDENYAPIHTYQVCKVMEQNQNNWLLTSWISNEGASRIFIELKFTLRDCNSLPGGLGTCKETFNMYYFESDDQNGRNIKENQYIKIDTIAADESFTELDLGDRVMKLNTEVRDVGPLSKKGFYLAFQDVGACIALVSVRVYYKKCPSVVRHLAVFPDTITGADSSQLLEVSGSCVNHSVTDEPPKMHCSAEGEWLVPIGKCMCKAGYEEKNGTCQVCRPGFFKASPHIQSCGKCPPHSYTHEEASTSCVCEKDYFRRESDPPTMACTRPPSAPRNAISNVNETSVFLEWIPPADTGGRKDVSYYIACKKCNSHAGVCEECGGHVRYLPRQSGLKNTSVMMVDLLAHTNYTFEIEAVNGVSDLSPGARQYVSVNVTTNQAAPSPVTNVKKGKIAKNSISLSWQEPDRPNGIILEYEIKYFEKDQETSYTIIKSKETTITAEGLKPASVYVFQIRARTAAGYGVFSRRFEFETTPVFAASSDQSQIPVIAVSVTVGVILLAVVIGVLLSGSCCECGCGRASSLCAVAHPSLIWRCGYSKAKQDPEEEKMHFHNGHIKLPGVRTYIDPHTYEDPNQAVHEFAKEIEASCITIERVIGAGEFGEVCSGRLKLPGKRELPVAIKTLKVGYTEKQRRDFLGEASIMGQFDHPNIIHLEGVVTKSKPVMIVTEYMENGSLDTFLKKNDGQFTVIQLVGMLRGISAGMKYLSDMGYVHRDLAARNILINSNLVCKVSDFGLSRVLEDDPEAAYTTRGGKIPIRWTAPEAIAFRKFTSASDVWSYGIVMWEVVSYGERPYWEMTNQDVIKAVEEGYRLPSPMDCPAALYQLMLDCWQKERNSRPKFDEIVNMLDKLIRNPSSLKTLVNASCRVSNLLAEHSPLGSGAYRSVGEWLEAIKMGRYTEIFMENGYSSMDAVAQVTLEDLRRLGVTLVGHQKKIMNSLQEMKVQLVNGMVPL

As a reminder, the residual activity is the signal under treatment as a percentage of the control signal. In the case of `O=C(NC(NC(=S)Nc1ccc(F)c([N+](=O)[O-])c1)C(Cl)(Cl)Cl)C(c1ccccc1)c1ccccc1` (configuration not stated), the residual activity in [1] was 96%; in assay [2], 104%; in assay [3], 91%; in assay [4] it was 102%; in [5], 99%; in assay [6], 103%. Further, the residual activity in [7] is 97%.
Take `N#C/C(=C1/Nc2ccccc2S1)c1ccnc(NCCc2cccnc2)n1`: the residual activity in [1] worked out at 123%; in [5] it was 77%; in assay [6], 98%; in [8] it was 83%.
In the case of `O=c1c(-c2ccc(F)cc2)c(-c2ccncc2)[nH]n1-c1ccc(Cl)cc1`, the residual activity in assay [2] came out at 119%; in assay [3] it was 82%; in assay [4], 100%; in assay [7], 128%.
For the compound `Cn1c2ccccc2c2c3c(c4c5ccccc5n(CCC#N)c4c21)CNC3=O`, the residual activity was determined as 50% in [9], 43% in assay [4], 39% in [5] and 63% in assay [7].
With `Oc1cccc(-c2nc(N3CCOCC3)c3oc4ncccc4c3n2)c1`, the residual activity came out at 98% in assay [2], 124% in assay [3] and 95% in [7].
For the compound `NCCNc1ncc(C(N)=O)c(Nc2cccc(C(F)(F)F)c2)n1`, the residual activity in assay [2] is 102%; in [3] it was 74%; in [5], 72%.
With `N#C/C(=C\c1ccc(O)c(O)c1)C(=O)NCc1ccccc1`, the residual activity in assay [2] worked out at 101%; in assay [4] it was 104%; in assay [5] it was 85%.
In the case of `O=S(=O)(NCCNC/C=C/c1ccc(Br)cc1)c1cccc2cnccc12`, the residual activity in assay [2] was 117%.
For the compound `Cc1cc(C)c(/C=C2\C(=O)Nc3ccccc32)[nH]1`, the residual activity in [9] was determined as 80%; in assay [5], 52%.
For the compound `O=C1NC(=O)C(c2c[nH]c3ccccc23)=C1c1c[nH]c2ccccc12`, the residual activity in [4] is 99%; in assay [5], 67%; in assay [7], 83%.
Consider `COc1ccc(Cl)cc1NC(=O)Nc1cc(C)nc2ccccc12`, for which the residual activity in assay [2] was 97%; in assay [3] it was 86%; in assay [4] it was 83%; in assay [5], 56%; in assay [7] it was 88%.
Consider `Nc1nc(Nc2ccc(S(N)(=O)=O)cc2)nn1C(=O)c1c(F)cccc1F`, for which the residual activity in assay [1] turned out to be 108%; in [10], 95%; in assay [2], 103%; in assay [3], 73%; in assay [4] it was 52%; in [5], 8%. Moreover, the residual activity in assay [8] came to 55%; in assay [7] it was 78%.
Consider `O=C(Nc1nc2ccccc2n1CCN1CCOCC1)c1cccc([N+](=O)[O-])c1`, for which the residual activity in assay [9] is 81%; in assay [6] it was 108%; in assay [8] it was 103%; in assay [7], 100%.
With `Cn1sc(=O)n(Cc2ccccc2)c1=O`, the residual activity is 86% in assay [9]; 86% in assay [4]; 86% in [5]; 87% in assay [6]; 84% in assay [8]; 90% in [7].
With `CCOc1nc(NC(=O)Cc2cc(OC)ccc2OC)cc(N)c1C#N`, in [3], the residual activity worked out at 74%.
Regarding `CCN(CC)CCNC(=O)c1c(C)[nH]c(/C=C2\C(=O)Nc3ccc(Cl)cc32)c1C`, the residual activity in assay [9] is 47%; in assay [4], 79%; in [5], 24%; in assay [6], 100%; in [8], 55%; in assay [7], 64%.
As for `CCOC(=O)c1c(C)[nH]c(/C=C2\C(=O)Nc3ccccc32)c1C`, the residual activity came to 99% in assay [9], 97% in assay [4], 93% in assay [5] and 97% in [7].
`CC(C)(C)c1nc2c3ccc(F)cc3c3c(=O)[nH]ccc3c2[nH]1`: the figures for the residual activity in assay [9], in [6] and in [8] were 72%, 103% and 103%, respectively.
`O=C1Cc2c([nH]c3ccc(Br)cc23)-c2ccccc2N1`: the residual activity in assay [9] is 58%; in [4] it was 98%; in assay [5] it was 72%; in assay [6], 95%; in [8] it was 82%; in [7], 98%.
As for `O=C1Nc2ccccc2/C1=C\c1c(Cl)[nH]c2ccccc12`, the residual activity in [2] was 118%.
Take `Nc1nccc(-c2c(-c3ccc(F)cc3)ncn2C2CCNCC2)n1`: the residual activity is 71% in assay [10], 113% in assay [2], 72% in assay [3] and 60% in assay [8].
